This is a sample that favours compounds with a hit; in the whole collection about 2.8% have one here.
Pol kappa inh: DNA polymerase kappa (human) inhibition; Potency, µM (series often up to 107 µM), for inactives: at the highest dose activity, negative = inhibition, most hits filed as inhibitors; Q9UBT6; AID 588579; 400,000 tested, 0.53% active; purified Pol kappa, fluorescent DNA synthesis assay, 10 min; note: potency is the fitted concentration of half-maximal effect; % is set by controls: 0 for no effect and ±100 for the full control effect
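First, compounds were pin-transferred onto 10 nM Pol kappa. After 15 min at room temperature, substrate was added to 50 nM final. Fluorescence was then measured kinetically at 0 and 10 min.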
FEN1 inhibitor: blocks human flap endonuclease 1. P39748. Recombinant FEN1 flap cleavage, fluorescence, 15 min. Potency, µM (titrated, usually from 114 µM), for inactives: at the highest dose activity change, negative = inhibition, usual class: inhibitors. 390,000 tested, 0.35% active; note: potency is the fitted concentration of half-maximal effect; % is set by controls: 0 for no effect and ±100 for the full control effect; nearly all actives have a fitted effect of over 65% in size
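Reaction started by adding substrate (50 nM final) to 10 nM enzyme after 15 min room-temperature compound preincubation. Reads at 0 and 15 min, with data normalized and fitted to a four-parameter Hill equation.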
POLH inh: DNA polymerase eta (human) inhibition; 390,000 tested, 1.2% active; Potency, µM (top dose mostly 114 µM), for the others: top-dose activity change, negative = inhibition, hits mostly inhibitors; Q9Y253; recombinant Pol eta, fluorescent DNA replication assay; AID 588591; note: potency is the fitted concentration of half-maximal effect; % is set by controls: 0 for no effect and ±100 for the full control effect
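Pol eta at 10 nM preincubated with compounds 15 min at room temperature; reaction started with fluorescent substrate (50 nM final) and read kinetically at 0 and 10 min.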
Pol iota inh: blocks human DNA polymerase iota activity; 390,000 tested, 1% active; Pol iota fluorescent replication assay, 10 min; Q9UNA4; AID 588590; Potency, µM (doses to about 115 µM), inactives show at the top dose activity, negative = inhibition, actives largely listed as inhibitors; note: potency is the fitted concentration of half-maximal effect
Target sequence (Q9UNA4 whole entry, looked up): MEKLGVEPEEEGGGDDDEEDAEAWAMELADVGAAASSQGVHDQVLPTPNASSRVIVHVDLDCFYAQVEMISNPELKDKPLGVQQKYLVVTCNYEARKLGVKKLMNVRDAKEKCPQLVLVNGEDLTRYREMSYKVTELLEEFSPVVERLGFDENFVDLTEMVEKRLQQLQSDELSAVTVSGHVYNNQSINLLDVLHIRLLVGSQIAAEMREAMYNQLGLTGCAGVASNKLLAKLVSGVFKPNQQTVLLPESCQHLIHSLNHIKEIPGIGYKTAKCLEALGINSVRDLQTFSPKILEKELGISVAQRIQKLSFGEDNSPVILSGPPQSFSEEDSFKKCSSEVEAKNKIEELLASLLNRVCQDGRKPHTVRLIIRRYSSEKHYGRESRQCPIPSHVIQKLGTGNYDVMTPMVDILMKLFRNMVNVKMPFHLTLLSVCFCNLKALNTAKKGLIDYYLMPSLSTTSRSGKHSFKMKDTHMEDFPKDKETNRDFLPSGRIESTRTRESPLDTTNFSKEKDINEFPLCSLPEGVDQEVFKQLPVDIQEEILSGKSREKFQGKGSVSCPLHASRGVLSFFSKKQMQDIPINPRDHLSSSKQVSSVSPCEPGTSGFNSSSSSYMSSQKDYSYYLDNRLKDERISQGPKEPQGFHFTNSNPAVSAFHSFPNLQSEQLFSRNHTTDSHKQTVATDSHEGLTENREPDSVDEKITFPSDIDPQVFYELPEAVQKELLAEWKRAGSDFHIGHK
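Fluorescent replication assay read twice, at 0 min and 10 min after adding 50 nM (final) substrate. Enzyme (10 nM) and compounds were first incubated 15 min at room temperature; enzyme-free buffer wells were negative controls.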
PI5P4K alpha inh: blocks human PI5P4K alpha kinase activity; max response, %; 330,000 tested, 1.2% active; P48426; PI5P4Kalpha enzyme, ADP-Glo luminescence, 60 min; active compounds read low; AID 652105; active = max response of -50% or lower; inconclusive = between -30% and -50%; inactive = -30% or higher; note: value at the top dose of about 77 µM; % is set by controls: 0 for no effect and ±100 for the full control effect
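Luminescence from ADP-Glo served as readout of PI5P4Kalpha activity in a qHTS format. Reaction: enzyme, substrate, compound, ATP at 5 microM final, 60 min at RT.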
Pol beta inh-1: inhibitors of human DNA polymerase beta | P06746 | Pol beta primer extension/strand displacement, fluorescence kinetic | Potency, µM (doses to about 114 µM), without a hit: top-dose activity change, negative = inhibition, usual class: inhibitors | 340,000 tested, 1.3% active; note: potency is the fitted concentration of half-maximal effect; % is set by controls: 0 for no effect and ±100 for the full control effect
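Curves were derived by four-parameter Hill fits of normalized qHTS data. The kinetic fluorescent primer-extension read was taken at 0 and 10 min after 50 nM substrate, following a 15 min room-temperature preincubation of 10 nM enzyme with compounds.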
Pol beta inh-2: Inhibitors of human DNA polymerase beta, hit validation. AID 540280. Potency, µM, usual class: inhibitors. shares compounds with Pol beta inh-1. Pol beta primer extension/strand displacement, fluorescence kinetic. 250 tested, 87% active; calls by dose curve; note: potency is the fitted concentration of half-maximal effect
Klenow counter: Klenow polymerase inhibition, pol beta selectivity check | AID 540300 | 250 tested, under 10 active | activity change, negative = inhibition, % at 57.1 µM | shares compounds with Pol beta inh-1 | Klenow exo- polymerase counter-screen, fluorescent DNA substrate
HIV RT inh: inhibits HIV-1 reverse transcriptase in counter-screen; activity % (negative = inhibition, positive = activation), % at 57.1 µM; HIV-1 RT polymerase activity, counter-screen; 250 tested, under 10 active; shares compounds with Pol beta inh-1
POLB valid: validation of human DNA polymerase beta inhibitors; shares compounds with Pol beta inh-1; radiolabeled primer extension gel assay, phosphorimager; inhibition, % at 10 µM; 110 tested, 91% active; AID 540325;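 active = inhibition at 10 µM of 30% or more; inconclusive = no clear call, values can overlap the other calls; inactive = inhibition at 10 µM under 30%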
* = called active by the depositor; ? = inconclusive; . = no result shown; [ ] = dose if it differs, or a comment. Unless noted, calls come from the whole dose curve; as a rule, active = well fitted curve in the direction sought with a large enough effect; inconclusive = small, poorly fitted or top-dose-only effect, or another doubt; inactive = no such curve, though single readings can be large; an effect the other way counts as inactive or inconclusive.

SMILES	Pol kappa inh	FEN1 inhibitor	POLH inh	Pol iota inh	PI5P4K alpha inh	Pol beta inh-1	Pol beta inh-2	Klenow counter	HIV RT inh	POLB valid
COC(=O)c1cc(S(=O)(=O)C(C)C)c(S(C)=O)s1 (stereo unspecified)	-4%	3%	-5%	6%	1	-3%	.	.	.	.
O=C(CSc1nc2scc(-c3ccco3)c2c(=O)n1-c1ccccc1)NCC1CCCO1 (stereo unspecified)	-41%	1%	?	40µM*	?	11µM*	?	-33	25	70*
CC1CCc2c(sc(NC(=O)c3cc(-c4cccc(Cl)c4)on3)c2C(N)=O)C1 (stereo unspecified)	-4%	-4%	2%	-17%	.	-14%	.	.	.	.
CCc1nnc(SCCSc2nnc(CC)n2N)n1N	-2%	-4%	0%	8%	6	-8%	.	.	.	.
O=C(Nc1cc(Cl)cc(Cl)c1)c1ccc(Cn2c(=O)[nH]c3ccsc3c2=O)cc1	-11%	15%	?	-6%	-18	14µM*	?	-27	26	93*
CCN(CC)S(=O)(=O)c1cc(NC(=O)CN2C(=O)NC(C)(c3ccccc3)C2=O)ccc1C (stereo unspecified)	-2%	11%	-15%	-27%	0	-1%	.	.	.	.
COC(=O)CCC(=O)OC1(C)C(=O)C2=CN(c3ccc(OC)cc3)C(c3ccc(OC)cc3)=CC2=C(Br)C1=O (stereo unspecified)	-7%	-12%	4%	?	?	.	.	.	.	.
Cn1c(SCC(=O)Nc2ccc3c(c2)oc2ccccc23)nnc1-c1ccccc1	-12%	5%	-19%	?	.	2.2µM*	?	-11	15	13
NC(=O)Cn1ccc(O)c(Cc2ccc(Cl)cc2Cl)c1=O	4%	-2%	-5%	?	-6	11%	.	.	.	.
O=C(Cc1cccs1)N1CCN(c2ccc([N+](=O)[O-])cc2)CC1	?	-4%	79µM*	?	?	20µM*	?	-35	60	65*
O=C(CCl)N1N=C(c2cccs2)CC1c1ccco1 (stereo unspecified)	-5%	0%	?	98%	-7	-26%	.	.	.	.
O=C(Nc1nc2ccc(F)cc2s1)C1CCN(S(=O)(=O)c2cc([N+](=O)[O-])ccc2Cl)CC1	-19%	11%	?	?	?	8.9µM*	28*	-26	-4	100*
O=[N+]([O-])c1cc(CN2CCCC2)c2cccnc2c1O	?	40µM*	3.2µM*	?	?	1.8µM*	2.8*	-7	11	.
CCOc1ccccc1-c1ccc(C(=O)O)o1	-7%	.	.	.	.	.	.	.	.	.
CC1CCN(S(=O)(=O)c2ccc(NC(=O)Cn3nnc(-c4ccccc4F)n3)cc2)CC1	?	-13%	?	50µM*	.	16µM*	35*	-22	27	.
CCN1CCN(Cc2ccc(NC(=O)c3ccc(C)c(NC(=O)c4ccc5n[nH]nc5c4)c3)cc2C(F)(F)F)CC1	-15%	12%	-4%	?	-1	-24%	.	.	.	.
COc1ccc(-c2nn(C)c3sc(C(=O)NCc4ccco4)cc23)cc1OC	-15%	16%	?	?	-8	13µM*	14*	-5	26	.
Cc1cc(C)nc(SCC(=O)c2ccc(O)c(O)c2)n1	?	-4%	16µM*	?	?	4.5µM*	32*	-32	20	42*
Cc1cccc(Nc2nn3c(=O)c4ccccc4nc3s2)c1	?	0%	?	?	-2	10µM*	4*	-7	27	.
Cc1ccc(S(=O)(=O)N2CCCC2C(=O)OCc2ccco2)cc1 (stereo unspecified)	-44%	-16%	32µM*	25µM*	.	20µM*	32*	-37	6	51*
CC(C)NC(=O)c1nc2c(nnn2Cc2cccc(Cl)c2)c(=O)[nH]1	-1%	9%	1%	-11%	-25	?	.	.	.	.
Cc1c2cnn(CC(=O)Nc3c(F)c(F)cc(F)c3F)c(=O)c2c(C)n1Cc1ccc(F)cc1	.	.	.	.	.	8.9µM*	25*	-33	-6	100*
Cc1ccc(C(=O)NN2CC(O)=C(c3nc(-c4cccc([N+](=O)[O-])c4)cs3)C2=N)cc1	-10%	-9%	-9%	?	-24	5µM*	?	-28	27	.
CC1(OC(=O)c2cccs2)C(=O)C=C2C=C3CCCN3C=C2C1=O (stereo unspecified)	11µM*	?	22µM*	4.5µM*	-60*	14µM*	28*	9	21	.
CC(C)(C)c1nc2ccccc2c2nnc(SCC(=O)Nc3nc4ccccc4s3)n12	-23%	-6%	-16%	45µM*	.	0.18µM*	?	2	32	85*
SMILES	Pol kappa inh	FEN1 inhibitor	POLH inh	Pol iota inh	PI5P4K alpha inh	Pol beta inh-1	Pol beta inh-2	Klenow counter	HIV RT inh	POLB valid
Cc1cc(=O)[nH]c(SCC(=O)c2ccc(O)c(O)c2)n1	?	9%	18µM*	50µM*	-16	11µM*	28*	-12	?	16
CC1(C(=O)NCCCN2CCOCC2)Oc2cccnc2NC1=O (stereo unspecified)	-9%	6%	-2%	133%	-10	5%	.	.	.	.
O=C(NCc1ccco1)c1cccs1	-15%	-3%	?	?	-15	-10%	.	.	.	.
Cc1nc2ccc([N+](=O)[O-])cc2c(=O)n1Cc1ccc([N+](=O)[O-])cc1	-4%	-22%	-8%	2%	0	30%	.	.	.	.
COc1ccccc1C=CC(=O)C=Cc1ccccc1OC	-17%	-6%	?	?	34	.	.	.	.	.
Cc1cc(C)c2cc(C#N)c(SCC(=O)NCc3ccco3)nc2c1	-8%	-1%	?	?	-24	20µM*	28*	-4	5	86*
CCOC(=O)C1CCCN(C(=O)c2cc(C#N)cs2)CC1 (stereo unspecified)	.	.	.	.	1	.	.	.	.	.
C[C@@H]1CCCCO[C@@H](CN(C)Cc2ccncc2)[C@@H](C)CN([C@H](C)CO)C(=O)c2cc(NC(=O)c3ccccc3)ccc2O1	.	.	-12%	.	-2	.	.	.	.	.
